Results on 40 compounds are retold here after the supplement of paper PMC9023506.

Structures are written as SMILES. Counter-ions that a name gives are not always drawn.

For the assay, the system named is Danio rerio larvae (5 dpf). The experiment in a line: optomotor response to fast red moving lines, difference vs DMSO (percentage points (treated minus DMSO)); higher = more of the behaviour than the DMSO vehicle control. The conditions noted are these: 10 µM; exposure time: 3 h pre-incubation + 3 h imaging. The protocol: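 5-dpf wild-type zebrafish larvae were imaged in 96-well plates. They were treated with 190 Tocris FDA-approved drugs at 10 µM (1 µl/ml DMSO) for 3 h before and 3 h during imaging at 28.5 °C, 48 larvae per drug. Automated image analysis gave % time moving and optomotor responses. Values are drug group mean minus DMSO vehicle mean (n=844), in percentage points, for 10 behaviours.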
Regarding `CCCCC(=O)N(Cc1ccc(-c2ccccc2-c2nnn[nH]2)cc1)[C@H](C(=O)O)C(C)C` [Valsartan], the optomotor response was -0.58.

Turning to `CN1CC2c3ccccc3Oc3ccc(Cl)cc3C2C1` (stereo not given) [Asenapine maleate], the optomotor response was -11.9.

As for `NC(=O)N1c2ccccc2C=Cc2ccccc21` [Carbamazepine], the optomotor response is -9.08.

`OC(CNCC(O)C1CCc2cc(F)ccc2O1)C1CCc2cc(F)ccc2O1` (stereo not given) [Nebivolol hydrochloride]: the optomotor response is -19.6.

`CC(=O)O[C@H]1C(=O)[C@@]2(C)[C@H]([C@H](OC(=O)c3ccccc3)[C@]3(O)C[C@H](OC(=O)[C@H](O)[C@@H](NC(=O)c4ccccc4)c4ccccc4)C(C)=C1C3(C)C)[C@]1(OC(C)=O)CO[C@@H]1C[C@@H]2O` [Taxol]: the optomotor response was -16.4.

Regarding `C[C@]12CC[C@@H]3c4ccc(O)cc4C[C@@H](CCCCCCCCC[S+]([O-])CCCC(F)(F)C(F)(F)F)[C@H]3[C@@H]1CC[C@@H]2O` (stereo not given in full), the optomotor response was found to be 3.52.

Regarding `C[C@@H]1C[C@H]2[C@@H]3CCC4=CC(=O)C=C[C@]4(C)[C@@]3(F)[C@@H](O)C[C@]2(C)[C@@]1(O)C(=O)CO` [Dexamethasone], the optomotor response was 0.576.

With `CC/C(=C(\c1ccccc1)c1ccc(OCCN(C)C)cc1)c1ccccc1` [Tamoxifen citrate], the optomotor response was -8.84.

Consider `CCOC(=O)[C@H](CCc1ccccc1)N[C@@H](C)C(=O)N1[C@H](C(=O)O)C[C@@H]2CCC[C@@H]21` [Ramipril], for which the optomotor response is -1.3.

On to `COc1ccc(-c2ccc3cc(C(=O)O)ccc3c2)cc1C12CC3CC(CC(C3)C1)C2` [Adapalene], for which the optomotor response was -11.7.

For the compound `CC(=O)O[C@]1(C(C)=O)CC[C@H]2[C@@H]3C=C(C)C4=CC(=O)CC[C@]4(C)[C@H]3CC[C@@]21C` [Megestrol Acetate], the optomotor response is -10.3.

For `Nc1ncn([C@H]2C[C@H](O)[C@@H](CO)O2)c(=O)n1` [Decitabine], the optomotor response is 1.67.

Regarding `CNCc1ccc(-c2[nH]c3cc(F)cc4c3c2CCNC4=O)cc1` [Rucaparib camsylate], the optomotor response was 3.57.

Consider `COc1cccc2c1C(=O)c1c(O)c3c(c(O)c1C2=O)C[C@@](O)(C(=O)CO)C[C@@H]3O[C@H]1C[C@H](N)[C@H](O)[C@H](C)O1` [Doxorubicin hydrochloride], for which the optomotor response came to 6.53.

In the case of `COc1cc2nc(N3CCN(C(=O)c4ccco4)CC3)nc(N)c2cc1OC` [Prazosin hydrochloride], the optomotor response stood at 3.73.

On to `CN(C)CC/C=C1/c2ccccc2COc2ccc(CC(=O)O)cc21` [Olopatadine hydrochloride], for which the optomotor response was determined as 5.8.

In the case of `N#Cc1ccc2[nH]cc(CCCCN3CCN(c4ccc5oc(C(N)=O)cc5c4)CC3)c2c1` [Vilazodone hydrochloride], the optomotor response was -38.2.

Consider `CCN(CC)CCNC(=O)c1c(C)[nH]c(/C=C2\C(=O)Nc3ccc(F)cc32)c1C` [Sunitinib malate], for which the optomotor response was 10.6.

With `CN(C)CCC[C@@]1(c2ccc(F)cc2)OCc2cc(C#N)ccc21` [Escitalopram oxalate], the optomotor response was -7.01.

Consider `CC(C)COCC(CN(Cc1ccccc1)c1ccccc1)N1CCCC1` (stereo not given) [Bepridil hydrochloride], for which the optomotor response was found to be 7.72.

As for `Nc1nc2c(ncn2COCCO)c(=O)[nH]1` [Acyclovir], the optomotor response came to 4.83.

In the case of `CC(=O)Oc1ccccc1C(=O)O` [Aspirin], the optomotor response was -7.85.

For `CC1=Nc2ccc(Cl)cc2S(=O)(=O)N1` [Diazoxide], the optomotor response is -1.95.

As to `CCc1c2c(nc3ccc(OC(=O)N4CCC(N5CCCCC5)CC4)cc13)-c1cc3c(c(=O)n1C2)COC(=O)[C@]3(O)CC`, the optomotor response amounted to 0.47.

As to `CCCc1nn(C)c2c(=O)[nH]c(-c3cc(S(=O)(=O)N4CCN(C)CC4)ccc3OCC)nc12` [Sildenafil citrate], the optomotor response is -12.3.

On to `C[C@@H](O[C@H]1OCCN(Cc2n[nH]c(=O)[nH]2)[C@H]1c1ccc(F)cc1)c1cc(C(F)(F)F)cc(C(F)(F)F)c1` [Aprepitant], for which the optomotor response stood at 7.32.

As for `C=CC(=O)N1CCC[C@@H](n2nc(-c3ccc(Oc4ccccc4)cc3)c3c(N)ncnc32)C1` [Ibrutinib], the optomotor response is -0.957.

For the compound `CC(C)c1ccc2oc3nc(N)c(C(=O)O)cc3c(=O)c2c1` [Amlexanox], the optomotor response is -1.36.

In the case of `CN(C)CCc1c[nH]c2ccc(C[C@H]3COC(=O)N3)cc12` [Zolmitriptan], the optomotor response was -9.74.

With `C[C@H]1O[C@H](O[C@H]2[C@H](O)[C@@H](O)[C@@H](O[C@H]3[C@H](O)[C@@H](O)C(O)O[C@@H]3CO)O[C@@H]2CO)[C@H](O)[C@@H](O)[C@@H]1N[C@H]1C=C(CO)[C@@H](O)[C@H](O)[C@H]1O` (stereo not given in full) [Acarbose], the optomotor response was found to be 12.4.

In the case of `CCCCNc1cc(C(=O)O)cc(S(N)(=O)=O)c1Oc1ccccc1` [Bumetanide], the optomotor response is -7.16.

In the case of `O=C(NCC1CCCCN1)c1cc(OCC(F)(F)F)ccc1OCC(F)(F)F` (stereo not given) [Flecainide acetate], the optomotor response is 1.94.

Turning to `CCOc1cc(CC(=O)N[C@@H](CC(C)C)c2ccccc2N2CCCCC2)ccc1C(=O)O` [Repaglinide], the optomotor response is -12.1.

Turning to `Cc1cccc(CN2CCN(C(c3ccccc3)c3ccc(Cl)cc3)CC2)c1` (stereo not given) [Meclizine dihydrochloride], the optomotor response is -10.8.

As for `CC(=O)Oc1cc2c(s1)CCN(C(C(=O)C1CC1)c1ccccc1F)C2` (stereo not given) [Prasugrel], the optomotor response is -8.05.

Turning to `CC[C@H](C)C(=O)O[C@H]1C[C@@H](C)C=C2C=C[C@H](C)[C@H](CC[C@@H]3C[C@@H](O)CC(=O)O3)[C@H]21` [Lovastatin], the optomotor response is -4.95.

Regarding `Cc1cc2c(s1)Nc1ccccc1N=C2N1CCN(C)CC1` [Olanzapine], the optomotor response was 9.42.

On to `CCOC(=O)C1=C(COCCN)NC(C)=C(C(=O)OC)C1c1ccccc1Cl` (stereo not given) [Amlodipine besylate], for which the optomotor response was 7.5.

For `CN1CCC[C@@H]1CCO[C@](C)(c1ccccc1)c1ccc(Cl)cc1` [Clemastine fumarate], the optomotor response is 13.4.

Regarding `CCC(C)(C)C(=O)O[C@H]1C[C@@H](C)C=C2C=C[C@H](C)[C@H](CC[C@@H]3C[C@@H](O)CC(=O)O3)[C@H]21` [Simvastatin], the optomotor response is -13.2.
